Rows were chosen to be rich in hits. Some 20% of all compounds tested hit in one or more screens of this group.
Pf growth 96h = inhibits malaria parasite growth, 96 h. P. falciparum luciferase reporter growth, 96 h. AID 504834. 320,000 tested, 6.9% active. Potency, µM (highest dose often 28.7 µM), without a hit: at the top dose activity change, negative = inhibition, hits mostly inhibitors; note: potency is the fitted concentration of half-maximal effect; % is set by controls: 0 for no effect and ±100 for the full control effect
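P. falciparum expressing integrated firefly luciferase grown in erythrocytes (2% hematocrit, 0.05% parasitemia final) with compounds for 96 hours at 37 C, 5% CO2. Growth inhibition read as loss of luminescence after adding luciferase detection reagent.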
Shiga inhibitor = Shiga toxin inhibition; Vero cells, Shiga toxin protein synthesis inhibition reporter; inhibition, % at 38.7 µM; 290,000 tested, 9.2% active; in the data active = inhibition mostly above about 28%, no sharp cut-off; inactive = mostly below about 43%; note: 0% is about no effect
Pf growth 48h = inhibits P. falciparum growth in the first generation, 48 h. P. falciparum luciferase growth in erythrocytes, 48 h. 310,000 tested, 5.9% active. Potency, µM (series often up to 28.7 µM), inactives show top-dose activity change, negative = inhibition, hits mostly inhibitors; note: potency is the fitted concentration of half-maximal effect; % is set by controls: 0 for no effect and ±100 for the full control effect
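Read-out is firefly luciferase luminescence from an integrated reporter in P. falciparum, so falling signal marks reduced parasite growth. Infected erythrocytes were at 2% hematocrit and 0.1% parasitemia (final) in Albumax-supplemented RPMI 1640.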
CHX counter = affects cycloheximide protein synthesis inhibition readout, counter-screen. cell reporter, cycloheximide protein synthesis inhibition counterscreen. max response, %. 300,000 tested, 12% active. AID 2314; in the data active = max response mostly above about 13%, no sharp cut-off; inactive = mostly below about 14%; note: read at 38.3 µM for the half of the compounds with a filed dose; 0% is about no effect
HCMV antiviral = blocks human cytomegalovirus replication. HFF cells, HCMV-luciferase reporter, 72 h; active compounds read low. activity change, negative = inhibition, % at 57.5 µM. 410,000 tested, 4.5% active; in the data active = activity change below about -60%; inconclusive = no clear call, values can overlap the other calls; inactive = above about -39%; note: % is set by controls: 0 for no effect and ±100 for the full control effect
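Cell-based, HFFs, 1000 cells/well, 16 h 37C; cpds in DMSO + HCMV-luc, MOI 1 PFU/cell; 72 h 37C; OneGlo luminescence after 5 min RT; norm. to buffer vs Salinomycin 10uM.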
* = called active by the depositor; ? = inconclusive; . = no result shown; [ ] = dose if it differs, or a comment. Unless noted, calls come from the whole dose curve; as a rule, active = well fitted inhibition curve with a large enough effect; inconclusive = small, poorly fitted or top-dose-only effect, or another doubt; inactive = no such curve, though single readings can be large or run the other way.

SMILES	Pf growth 96h	Shiga inhibitor	Pf growth 48h	CHX counter	HCMV antiviral
CCC(=O)N1CCc2cc(S(=O)(=O)NC(Cc3ccccc3)C(=O)NCc3cccc(OC)c3)ccc21 (stereo unspecified)	.	.	.	.	-2
CC(=O)C[C@H](O)CC(=O)[C@H]1OC(=O)CCCCCc2ccccc21	.	.	.	.	-16
Cc1cccc2c1NC(=O)C21N2CCCC2C(C(=O)c2ccc3ccccc3c2)C12C(=O)Nc1ccccc12 (stereo unspecified)	?	20	?	16*	.
CCS(=O)(=O)c1oc(-c2ccc(F)cc2)nc1S(=O)(=O)c1ccccc1	.	.	.	.	-99*
CCn1c(C)[n+](Cc2ccccc2)c2ccc(Cl)cc21	-82%	-8	7.4µM*	-3	-67*
O=C(NN=C1CCCC1)c1cccc(O)c1	-33%	76*	58%	47*	-36
CC(Oc1ccccc1)C(=O)Nc1nnc(S(=O)(=O)N(C)c2ccccc2)s1 (stereo unspecified)	4%	11	-7%	-1	20
O=C(c1cc(-c2ccccc2Cl)on1)N1CCN(C(=O)c2ccco2)CC1	-17%	-11	18%	-3	44
Cc1cccc(NC(=O)CN(C)S(=O)(=O)c2ccc3c(c2)n(C)c(=O)c(=O)n3C)c1C	?	1	-10%	-9	0
COc1ccc(-c2ccnc(-c3ccncc3)n2)cc1	?	28	0%	14	8
Oc1ccc(Nc2nc3ccccc3nc2Nc2ccc(O)cc2)cc1	.	40	.	14*	.
NC(=O)c1cccc([N+](=O)[O-])c1	52%	.	34%	.	-2
CCN(CC)C(=O)C(=O)c1cccn1-c1cccc(OC)c1C#N	11%	-14	18%	-1	-25
CC1CCc2c(sc(/N=C/c3cccnc3)c2C(N)=O)C1 (stereo unspecified)	?	54	17%	16*	71
COc1ccc(C2=NN(c3ccccc3)C(c3ccc(OC)c(OC)c3)C2)cc1 (stereo unspecified)	?	46*	-17%	20*	-1
COc1ccc(-c2nc3sc(CCNC(=O)c4cc(OC)c(OC)c(OC)c4)c(C)n3n2)cc1	.	.	.	.	82
CCCc1ccc2oc(C(=O)N(Cc3nccn3C)C(C)C)c(C)c2c1	-4%	35*	?	21*	106
O=[N+]([O-])c1ccccc1/C=N\N1CCN(Cc2ccccc2Cl)CC1	-26%	15	3%	16*	-23
CN(C)C=NC(=O)c1cc(C(=O)c2ccc(Cl)cc2)c[nH]1	27%	-15	48%	7	-63*
Cc1ccc(-c2c(C#N)c(N)nc3c2CCCCC3)o1	.	-6	6%	-4	-27
COc1cc(OC)cc(C(=O)NC(=S)N2CCCCC2c2cccnc2)c1 (stereo unspecified)	?	6	0%	-2	-6
O=C1CCN(Cc2ccccc2)CCN1[C@H](CO)Cc1ccccc1	44%	-8	-3%	0	39
Cc1cc(C(=O)N/N=C2\CCCC(=O)C2)c(C)n1-c1ccccc1	45%	30*	25%	17*	3
COc1ccc(/C=N/NC(=O)c2ccc(C)nc2)cc1O	-13%	0	15%	5	-25
CCN1/C(=C2/SC(=S)N(NC(C)=O)C2=O)Sc2ccccc21	-18%	7	0%	-1	-18
SMILES	Pf growth 96h	Shiga inhibitor	Pf growth 48h	CHX counter	HCMV antiviral
COCC(=O)N1CCC(Oc2ccc(C(=O)NCCCC3CCCC3)cc2)CC1	7.4µM*	40	-1%	11	-19
COc1ccc(CCNC(=S)NCc2cccs2)cc1OC	21%	-2	?	-1	8
C[N+](C)(C)CCOC(=O)C1(c2ccccc2)CCCC1	.	-15	-14%	1	-25
Cc1cc(NC(=O)Nc2cccc(C)c2C)no1	43%[1.15 µM]	18	28%	16	-22
O=C(C=Cc1ccccc1F)c1ccccc1	.	.	.	.	-3
CCc1ccc2nc(N(Cc3cccnc3)C(=O)c3cccs3)sc2c1	.	.	.	.	-61*
CC(NC(=O)C1CC1)c1ccc(-c2ccccc2)cc1 (stereo unspecified)	0%	8	7%	8	-5
Cc1ccc(S(=O)(=O)NCC(=O)OCc2csc(-c3ccccc3)n2)cc1	59%	-9	17%	15*	10
COCCC(=O)Nc1ccc2c(c1)CN(C(=O)CCSC)CC2	-1%	2	15%	-2	-27
CC(=O)N1c2ccc(S(=O)(=O)NCC3CCC(C(=O)Nc4ccc(C)cn4)CC3)cc2CC1C (stereo unspecified)	?	-2	?	-2	-62*
COc1ccc(C(=O)/C=C/c2cccc(OCc3ccccc3)c2)cc1CSCC(=O)O	4.7µM*	-2	9.3µM*	-8	-28
CN(Cc1ccccc1)C(=O)c1ccc(NC(=O)Cc2ccc([N+](=O)[O-])cc2)cc1	.	.	.	.	-23
COc1cc2[nH]c(=O)n(CCCCCC(=O)N3CCN(c4cccc(C(F)(F)F)c4)CC3)c(=O)c2cc1OC	.	.	.	.	-70*
CCc1cc2c(s1)N(CC(=O)OC)C(=O)CN=C2c1ccccc1OC	8.3µM*	-6	7%	11	-7
CCOc1ccc(C2C(C#N)=C(N)Oc3cc(C)n(CCN(C)C)c(=O)c32)cc1OCC (stereo unspecified)	12µM*	-11	5%	-2	-1
COc1ccc(C(=O)C(C(=O)Nc2c(C)cccc2C)N(C(=O)Cc2ccc([N+](=O)[O-])cc2)c2ccccc2)cc1 (stereo unspecified)	.	.	.	.	-6
CCCC(=O)Nc1ccc2c(c1)nc(CN1CCCCC1)n2C	1%	22	5%	-1	31
CC(=O)N1CCN(c2ccccc2NC(=O)COc2ccc(Cl)cc2Cl)CC1	.	-10	10µM*	-2	3
Cc1nc2ccccc2cc1C(=O)NCc1ccco1	4%	0	1%	-3	1
Cc1cc(C)n2nc(CNS(=O)(=O)c3ccc(F)cc3)nc2n1	?	-3	20%	1	-1
CCOc1ccc2nc(N3CCC(C(=O)N4CCN(C(=O)c5ccco5)CC4)CC3)sc2c1	?	13	13µM*	10	.
Cc1ccccc1C(O)(Cc1ccccc1)C1CN2CCC1CC2 (stereo unspecified)	10µM*	-20	.	-5	-19
COc1cccc2cc(-c3nc(-c4ccc(Cl)cc4)cs3)c(=O)oc12	.	.	.	.	-2
Cc1ccc2nc(-c3ccc(N4C(=N)SC5CS(=O)(=O)CC54)cc3)sc2c1 (stereo unspecified)	-14%	126*	46%	46*	23
Cc1cc(C)c2c(N=CN(C)C)c(C(=O)N3CCN(c4ncccn4)CC3)sc2n1	.	2	?	-5	11
COc1ccc(CCNC(=O)c2ccc3c(c2)NC(=O)C(CSCc2cc(C)ccc2C)N3)cc1OC (stereo unspecified)	-2%	26	3%	-1	.
Cc1ccc(S(=O)(=O)Oc2ccccc2/C=N/Nc2ccc(C(=O)O)cc2)cc1	-7%	30	1%	26*	8
CCN(CC)S(=O)(=O)c1ccc(C(=O)N2CCCCC2)cc1	.	10	-8%	3	32
CCOC(=O)c1c(C)[nH]c(C)c1C(=O)COC(=O)/C=C/c1cccc(Cl)c1	?	-6	?	-4	-14

Bioassay records (PubChem)
